Screens (PubChem)
ClpP mod: qHTS Assay for Activators of ClpP | ATP-dependent Clp protease proteolytic subunit (Bacillus subtilis (strain 168)), P80244 | purified B. subtilis ClpP, FRET peptide cleavage, 20 min | Potency, µM (series often up to 57.5 µM), for inactives: at the highest dose activity change, negative = active | 1.9% of 340,000 active | AID 651965, 2013; active = well fitted falling curve with a large enough effect; inconclusive = small, poorly fitted or top-dose-only effect; inactive = no such curve, though single readings can be large or run the other way; note: potency is the fitted concentration of half-maximal effect; the source files actives as falling curves though it sought activators and does not explain the sign; nearly all actives have a fitted effect of over 65% in size
Target sequence (P80244 whole entry, looked up): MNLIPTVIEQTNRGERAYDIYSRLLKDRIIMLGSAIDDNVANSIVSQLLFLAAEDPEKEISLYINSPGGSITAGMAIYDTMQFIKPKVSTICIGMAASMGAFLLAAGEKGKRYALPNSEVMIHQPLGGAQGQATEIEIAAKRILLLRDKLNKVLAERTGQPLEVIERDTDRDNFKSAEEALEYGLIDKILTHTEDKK
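Buffer: 100 mM Tris/HCl pH8, 100 mM KCl, 0.05% low protease BSA, 2.5% glycerol, 0.01% Tween-20. ClpP 10 microg/mL final; 20 min RT; delta FRET normalized to ADEP and DMSO controls.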
IL2 activator: activators of IL-2; IL-2 activation reporter assay, cell-based qHTS; stimulated with anti-CD3/CD4/CD28 beads; in transgenic mouse T cells; activation, % (series mostly up to about 46 µM); 0.065% of 360,000 active; AID 652025; in the data active = activation above about 50%; inconclusive = mostly about 30% to 49%; note: 0% is about no effect
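Quantitative HTS in unstimulated transgenic mouse T cells, with memory T cells as non-tolerant control and PMA/ionomycin as tolerance-bypass control. Compound pretreatment lasted 60 minutes before 18 h bead stimulation; EGFP/DsRed fluorescence read.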
PKM2 act: activators of human pyruvate kinase M2. Potency, µM (doses to about 57.5 µM), inactives show top-dose activation, actives largely listed as activators. purified PKM2, Kinase-Glo ATP luminescence, activation; response scale: 0% is enzyme alone, no compound. 0.34% of 260,000 active; note: potency is the fitted concentration of half-maximal effect; % is set by controls: 0 for no effect and ±100 for the full control effect; nearly all actives have a fitted effect of over 55% in size
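Purified hPK-M2 (>95%) run at intermediate activity with 0.1 mM ADP and 0.5 mM PEP in 50 mM imidazole pH 7.2, KCl, MgCl2; 1 h room temperature. ATP formed read by Kinase-Glo luminescence; normalized to uninhibited and no-enzyme controls.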
NPSR antag: blocks cAMP signaling of the human neuropeptide S receptor; Q6W5P4; CHO-NPSR cells, cAMP TR-FRET, antagonist mode; Potency, µM (top dose mostly 38.3 µM), for the others: at the top dose activity change, negative = inhibition, usual class: inhibitors; 1% of 220,000 active; note: potency is the fitted concentration of half-maximal effect; % is set by controls: 0 for no effect and ±100 for the full control effect; nearly all actives have a fitted effect of over 50% in size
Target sequence (Q6W5P4 whole entry, looked up): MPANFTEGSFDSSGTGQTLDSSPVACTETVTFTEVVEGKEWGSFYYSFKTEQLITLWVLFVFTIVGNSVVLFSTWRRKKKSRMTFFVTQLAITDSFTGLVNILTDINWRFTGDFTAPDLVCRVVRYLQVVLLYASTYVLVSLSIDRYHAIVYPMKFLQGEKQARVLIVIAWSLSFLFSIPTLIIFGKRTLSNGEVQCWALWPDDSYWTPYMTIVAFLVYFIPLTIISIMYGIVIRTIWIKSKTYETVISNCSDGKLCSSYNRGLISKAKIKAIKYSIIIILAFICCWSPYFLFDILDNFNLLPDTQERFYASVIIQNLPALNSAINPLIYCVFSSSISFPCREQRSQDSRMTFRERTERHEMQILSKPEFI
* hit, by the source's call; [ ] = dose if it differs, or a comment. Hits are enriched below; roughly 2% of the tested compounds scored in any of these assays. Unless noted, calls come from the whole dose curve; as a rule, active = well fitted curve in the direction sought with a large enough effect; inconclusive = small, poorly fitted or top-dose-only effect, or another doubt; inactive = no such curve, though single readings can be large; an effect the other way counts as inactive or inconclusive.

What do the screens show for `CCOc1cccc(-c2nn(-c3ccccc3)cc2/C=C(/C#N)C(=O)NCCCn2ccnc2)c1`?
ClpP mod: 25µM*; IL2 activator: -6; PKM2 act: 6%; NPSR antag: -30%

Results for Cn1nc(-c2ccc(C(=O)N3CCN(CCO)CC3)cc2)c2ccccc2c1=O ?
ClpP mod: -2%; IL2 activator: -1; PKM2 act: -4%; NPSR antag: -2%[46.1 µM]

How did Cc1ccc(N2C(=O)CSC23C(=O)N(CC(=O)NCc2ccccc2)c2ccccc23)cc1 (stereo not drawn) do in these assays?
ClpP mod: -4%

Results for CSc1cnc2c(=O)n(C)c(=O)[nH]c2n1 ?
ClpP mod: 16µM*; IL2 activator: 1; PKM2 act: 0%; NPSR antag: 5%

Results for CC(C)(Oc1ccc(Cl)cc1)C(=O)NC1CCCCC1 ?
ClpP mod: 20µM*; IL2 activator: -1

How did Cc1ccc(CN2COc3ccc4c(C)cc(=O)oc4c3C2)cc1 do in these assays?
ClpP mod: 4%

Results for C=CCC[C@@H](Cc1ccc(F)cc1)C(=O)OC[C@@H](NC(=O)[C@H](CC=C)CC(=O)N(CCO)Cc1ccccc1)c1ccccc1 ?
ClpP mod: 1%; IL2 activator: 0

What do the screens show for `Cc1nc(-c2ccc(Cl)cc2)sc1C1(C)CC(c2ccccc2Br)=NO1` (stereo not drawn)?
ClpP mod: 25µM*; IL2 activator: 0

Results for COc1ccc(S(=O)(=O)CC(=O)Nc2nnc(C(F)(F)F)s2)cc1 ?
ClpP mod: 2%; IL2 activator: 0; PKM2 act: 5%

What do the screens show for `CCOC(=O)c1sc2nc(CC(=O)OC)nc(NCc3ccco3)c2c1C`?
ClpP mod: 28µM*; IL2 activator: 3; PKM2 act: inconclusive; NPSR antag: -24%[46.1 µM]

What do the screens show for `O=S(=O)(c1ccccc1)c1nc(-c2cccs2)oc1NCC1CCCO1` (stereo not drawn)?
ClpP mod: 25µM*; IL2 activator: -2; PKM2 act: -20%; NPSR antag: -14%[46.1 µM]

How did CCN(CC(=O)NCc1ccc(F)cc1)C(=O)/C=C/c1ccc(OC)cc1 do in these assays?
IL2 activator: 2; PKM2 act: 0%

How did Cn1c(NCc2ccco2)nc2ccccc21 do in these assays?
ClpP mod: -1%; IL2 activator: 0; PKM2 act: -3%; NPSR antag: 10%[46.1 µM]

Results for CCC(C)NC(=O)CSC1=Nc2ccccc2C2=NC(c3ccccc3)C(=O)N12 (stereo not drawn) ?
ClpP mod: 16µM*; IL2 activator: 2; PKM2 act: 5%; NPSR antag: -21%[46.1 µM]

Results for C/C=C\C=C/C(=O)Nc1cccc(C2=NOC3(C2)C[C@H](C(N)=O)N(C(=O)CC)C3)c1 (stereo partly drawn) ?
ClpP mod: -1%; IL2 activator: -1; PKM2 act: 13µM*; NPSR antag: 35%

What do the screens show for `NC(Cc1cnc[nH]1)c1csc(Nc2ccc(C(F)(F)F)cn2)n1` (stereo not drawn)?
ClpP mod: 0%; IL2 activator: 1

What do the screens show for `COC(=O)Cn1c(=NC(=O)c2nc3ccccc3s2)sc2cc(S(N)(=O)=O)ccc21`?
ClpP mod: 22µM*; IL2 activator: -1; PKM2 act: 16%; NPSR antag: -39%

Results for CCCCNc1c(-c2ccc(OC)c(SC3CCCCC3)c2)nc2cnccn12 ?
ClpP mod: -26%; IL2 activator: -1

What do the screens show for `COc1cc2c(cc1OC)C(c1ccc(-c3ccc(Cl)cc3Cl)o1)=NCC2`?
ClpP mod: -6%; IL2 activator: -1; PKM2 act: 10%; NPSR antag: 7.9µM*

Results for Cc1nc2scc(C)n2c(=O)c1S(=O)(=O)NCc1ccccc1 ?
ClpP mod: 4%; IL2 activator: -1; PKM2 act: -4%[0.46 µM]

What do the screens show for `Nc1ccc(-c2nc3ccccc3s2)cn1`?
IL2 activator: 0

Results for O=C(CN1C(=O)COc2ccccc21)N(Cc1ccccc1)Cc1ccccn1 ?
ClpP mod: -2%; IL2 activator: 1; PKM2 act: -5%; NPSR antag: 1%[46.1 µM]

Results for O=C(CSc1nnc(-c2ccncc2)s1)Nc1ccccc1 ?
IL2 activator: 1; PKM2 act: 4µM*

Results for Cc1ccc2nc(SCC(=O)Nc3cccc(S(=O)(=O)N(C)C)c3)[nH]c2c1 ?
ClpP mod: 1%; IL2 activator: 1; PKM2 act: 2%; NPSR antag: 5%

How did Oc1ccc2ccccc2c1CN1CCOCC1 do in these assays?
IL2 activator: -2; PKM2 act: 20%; NPSR antag: -15%

What do the screens show for `Cc1cccc(Cn2c(=O)n(-c3cc(C)cc(C)c3)c(=O)c3oc4ccccc4c32)c1`?
ClpP mod: -17%

What do the screens show for `CCCC(=O)Nc1ccc(C(=O)N/N=C/c2ccc([N+](=O)[O-])o2)cc1`?
ClpP mod: 32µM*; IL2 activator: 0; PKM2 act: 1%; NPSR antag: -19%

Results for CC(=O)N(c1ccccc1C)C1CCCC1 ?
ClpP mod: -16%; IL2 activator: -1; PKM2 act: -3%; NPSR antag: 10%

Results for Cc1cc(N/N=C/c2ccc(O)cc2)nc(NS(=O)(=O)c2ccccc2)n1 ?
ClpP mod: -18%; IL2 activator: 1; PKM2 act: 12%; NPSR antag: 8%

How did CCOC(=O)CSc1nc(C)c2cc(C)c(C)cc2n1 do in these assays?
IL2 activator: 1; PKM2 act: -1%; NPSR antag: 26%

What do the screens show for `CC1SCC(NC(=O)c2ccccc2Cl)CS1` (stereo not drawn)?
IL2 activator: -1; PKM2 act: -1%; NPSR antag: -6%

What do the screens show for `Fc1cccc2sc(Nc3nc4cc5c(cc4s3)OCO5)nc12`?
ClpP mod: 14µM*; IL2 activator: -2; PKM2 act: -6%; NPSR antag: -38%

What do the screens show for `COc1ccc(OCc2ccc(-c3nc(C#N)c(NCc4ccc(F)cc4)o3)o2)cc1`?
ClpP mod: 32µM*

Results for COC(=O)c1ccc2ccn(CC(=O)NC3CCCCC3)c2c1 ?
ClpP mod: 8.9µM*; IL2 activator: 2; PKM2 act: -4%; NPSR antag: inconclusive

How did CC(=NNC(=O)CSc1nc2ccccc2o1)c1ccco1 do in these assays?
ClpP mod: 1%; IL2 activator: 1

How did COc1ccccc1CNc1ncnc2c1c(-c1ccccc1)cn2-c1cccc(C)c1 do in these assays?
ClpP mod: 28µM*

How did Cc1ccccc1S(=O)(=O)Cc1ccc(C(=O)O)o1 do in these assays?
ClpP mod: -1%; IL2 activator: 0; PKM2 act: -12%; NPSR antag: 3%[46.1 µM]
